Only some compounds are listed: those with a hit (about 2.4% of all), similar ones and a draw of the others.
ANO1 activ: TMEM16A chloride channel activators or potentiators, primary screen, cell-based, HTS; AID 623877, 2012; hit rate 0.3% among 340,000; B-score at 10 µM; Anoctamin-1 (Mus musculus), Q8BHY3; HEK293 TMEM16A/YFP-H148Q/I152L, iodide quench fluorescence; active compounds read low;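 active = fluorescence-ratio B-score plate-corrected deviation score at least 3 library SD below zero, with starting fluorescence score within 5 deviations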;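 note: channel opened by trigger with iodide after compound preincubation; score built on the fluorescence ratio of max minus min over baseline; more negative score means more quench and so TMEM16A activation or potentiation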
TMEM16A inh: TMEM16A chloride channel inhibitors, primary screen, cell-based, HTS | Anoctamin-1 (Mus musculus), Q8BHY3 | HEK293 TMEM16A/YFP iodide influx fluorescence, ionomycin | normalized B-score (activity score, 25-100; higher = stronger inhibition) at 10 µM | hit rate 1.2% among 310,000 | AID 588511, 2011;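 active = ratio plate-corrected score three or more library SD toward inhibition, starting fluorescence score within five deviations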;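 note: score derived from kinetic fluorescence span divided by baseline fluorescence per well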
cardiac RTF act: cardiac RTF calcium sensitivity activators, primary screen, biochemical, IANBD-TnC fluorescence, EC20 calcium | Troponin I, cardiac muscle (Homo sapiens) + Troponin T, cardiac muscle (Homo sapiens) + … | IANBD-labeled TnC RTF fluorescence at EC20 calcium; 0% EC20 calcium, 100% full calcium | activation, % at 7.2 µM | hit rate 0.24% among 340,000;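 active = activation above the mean over all tested compounds plus 3 SD, cut at about 30% in these data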;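 note: rise in fluorescence read as greater calcium sensitivity of cardiac thin filaments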
Cardiac RTF inh: cardiac RTF calcium sensitivity inhibitors, primary screen, biochemical, IANBD-TnC fluorescence, EC70 calcium | IANBD-labeled cardiac RTF, Ca2+ fluorescence | inhibition, % at 7.15 µM | Troponin I, cardiac muscle (Homo sapiens) + Troponin T, cardiac muscle (Homo sapiens) + … | hit rate 0.12% among 340,000;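 active = inhibition above the mean inhibition of all tested compounds plus 3 SD, cut at about 17% in these data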;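 note: assay run at fixed EC70 calcium of 1.6 mM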
CRFBP-R2 block: antagonists of CRF-BP/CRF-R2 complex, primary screen, cell-based, HEK293, calcium dye fluorescence, uHTS; hit rate 0.59% among 350,000; CRF-induced calcium fluorescence; inhibition, % at 11.8 µM;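 active = inhibition of the ligand-induced calcium signal above about 50% at the single tested concentration, limit read from the data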
CRFR2-BP ag: agonists of CRF-BP/CRF-R2 complex, primary screen, cell-based, HEK293, calcium dye fluorescence, uHTS; CRF-binding protein / CRF receptor 2 complex (human); calcium dye fluorescence (FLIPR); percent of saturating CRF peptide response; activation, % at 13.2 µM; hit rate 0.46% among 350,000;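 active = activation of at least 50%, plus an integration ratio under a set limit after plate pattern correction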;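 note: plate controls were neutral control wells without compound for no effect and CRF at EC100 for full effect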
* hit, by the source's call; i = inactive; / = not tested or not shown.

SMILES	ANO1 activ	TMEM16A inh	cardiac RTF act	Cardiac RTF inh	CRFBP-R2 block	CRFR2-BP ag
CCN=C(NCC)SC1CC(=O)N(c2ccc(OC)cc2)C1=O (stereo not drawn)	i	i	-2	4	-9	1
Cc1nc2ccccc2n1CC(O)COc1ccc(Br)cc1 (stereo not drawn)	i	25*	-2	-2	0	2
O=C(CCCCl)Oc1ccc2cc(-c3ccc4ccccc4n3)c(=O)oc2c1	i	i	2	-15	-94	106*
CC(NC(=O)CC(c1ccccc1)c1cc(Cl)ccc1O)c1ccccc1 (stereo not drawn)	i	i	-1	-2	52*	-2
CCOc1ccc(-c2cnc(NCc3cccc4ccccc34)n2CCOC)cc1	i	100*	3	0	-6	2
CCOC(=O)C1=C(C)NC(C)=C(C(=O)OCC)C1/C=C/c1ccccc1	i	i	-3	-9	30	-2
Cc1ccc(C)c(Oc2nnnn2-c2ccccc2)c1	i	i	10	-14	6	-1
O=C(Nc1nnc(-c2ccc(Cl)cc2)o1)c1nc2ccccc2s1	-13*	i	4	-13	-121	187*
Cc1ccc(S(=O)(=O)Nc2ccc(F)cc2)cc1C(=O)N1CCOCC1	i	/	-3	5	11	-1
CCCc1ccc(Oc2cn[nH]c2-c2ccc(O)c(C)c2O)cc1	i	100*	2	4	-16	0
O=C1CC2(CCCC2)C(=O)N1CN1CCN(S(=O)(=O)c2ccc(Cl)c(Cl)c2)CC1	i	/	-4	-3	2	0
CCCN1C(=O)/C(=C\C=C2\N(CC)c3ccccc3C2(C)C)SC1=S	i	/	90*	-110	-214	125*
Cc1ccc(C(=O)O)cc1-c1ccc(C=C2C(=O)c3ccccc3C2=O)o1	i	i	-8	0	-34	75*
O=C(NCCOc1ccccc1F)c1ccccc1SCc1ccc(F)cc1	i	i	7	-7	64*	-3
CCn1cc(/C=N/NS(=O)(=O)c2ccc(OC)cc2)c(C)n1	i	i	-2	-8	-6	-1
CN(C)/C=C1\SC(=S)N(N2C(=O)C3C4C=CC(C4)C3C2=O)C1=O (stereo not drawn)	i	i	-3	-7	-4	1
N#Cc1ccsc1NC(=O)CSc1ncn[nH]1	i	i	1	4	5	0
O=C(N[C@@H](Cc1c[nH]c2ccccc12)C(=O)O)c1ccc(Cl)cc1	i	i	0	-6	-4	4
CC(C)C1C(=O)N(Cc2cn(CCC3OCCCO3)nn2)CCS(=O)(=O)N1Cc1ccc(-c2ccc(Cl)c(Cl)c2)cc1 (stereo not drawn)	/	/	/	/	-8	0
COc1cc(SC#N)ccc1N=Cc1c(C)[nH]n(-c2ccc(C)c(C)c2)c1=O	-13*	i	-17	-8	-82	46
O=C(Cc1ccccc1)Nn1c(O)c(/C=C2\C=Nc3ccccc32)sc1=S	i	i	58*	-76	-119	67*
COc1ccc(C2C(C#N)=C(N)Oc3cc(O)ccc32)cc1C (stereo not drawn)	i	i	-4	-3	-32	55*
Cc1c(C(=O)N2CCCCC2)c(S(=O)(=O)N2CCc3ccccc32)c(C)n1C	i	i	-2	-8	2	0
O=C(N/N=C/c1cc(Cl)cc(Cl)c1O)c1ccncc1	-8.8*	i	18	-33	-86	109*
CCc1cc(C(=O)N2CCCC(CCC(=O)N3CCN(c4ccccn4)CC3)C2)no1 (stereo not drawn)	i	i	6	-6	16	-3
Cc1cc(C)c(C)c(S(=O)(=O)N2CCN(C(=O)C3CSC4(C)CCC(=O)N34)CC2)c1C (stereo not drawn)	i	i	-4	-22	10	-3
CCOc1ccc(N(C)S(=O)(=O)c2cc(-c3cc(C)no3)ccc2CC)cc1	i	i	-2	-10	-5	5
S=C(NCCCc1ccccc1)Nc1ccc(Cl)cc1	-6.3*	100*	1	-4	31	19
